The text below walks through data of PubChem BioAssay AID1578 (Sanford-Burnham Center for Chemical Genomics, 2009).

Hit rate of the full screen: of about 290,000 compounds, about 3,000 (1%) were called active. The list comes from a sample in which actives are over-represented; it also holds similar structures and randomly drawn compounds. Values without a mark were called inactive. No stated cut-off is given here; in the data, active means inhibition mostly above about 36% (no sharp cut-off); inactive means mostly below about 34%.

The test can be described thus: inhibition of NOD1-driven NF-kB reporter – cell-based, luminescence, uHTS, primary screen (AID 1578).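 Further: HEK-293T reporter cells stimulated with the NOD1 agonist gamma-tri-DAP.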 The note with it: NOD1-driven NF-kB luciferase reporter cells, at 4 µM, hits give high values.
With `CCOC(=O)c1ccc(N2C(=O)CC(C)(CC)CC2=O)cc1`, the inhibition is -5%.

As for `Cc1csc(CNC(=O)c2ccc(OC3CCN(CCc4ccccc4)CC3)cc2)n1`, the inhibition is -16.3%.

For the compound `CC(=O)N1CC(C)Sc2ccc(S(=O)(=O)N3CCCCC3)cc21` (stereo not given), the inhibition is 6.9%.

For `Cc1ccc2nnnc(-c3ccccc3)c2c1`, the inhibition is -32.7%.

In the case of `Nc1c(-c2ccccc2)c(CSc2nc3ccccc3[nH]2)nn1-c1cccc(Cl)c1`, the inhibition was 79.7% (active).

Consider `COCCn1c(SCC(=O)Nc2cccc(C(=O)OC)c2)nc2ccccc2c1=O`, for which the inhibition was 2.6%.

On to `Cc1ccc(NC(=O)N(Cc2nc3ccccc3c(=O)[nH]2)Cc2cccs2)cc1`, for which the inhibition was -2.2%.

For `O=C(NS(=O)(=O)Nc1ccc(Br)cn1)c1c[nH]c2ccccc12`, the inhibition was 31.1%.

With `O=C(Cc1c(Cl)cccc1Cl)Nc1ccncc1Cl`, the inhibition is 5.2%.

Turning to `N#C/C(=C\c1ccc2c(c1)OCCO2)C(=O)Nc1ccc(C(=O)O)cc1`, the inhibition is 1.3%.

As for `CC(C)(C)c1cc(C(=S)N2CCN(CCO)CC2)cc(C(C)(C)C)c1O`, the inhibition was 11.9%.

In the case of `O=C(CSc1nnc(Cc2ccccc2)o1)NC1CCCCC1`, the inhibition is -2.8%.

As to `CCc1ccccc1NC(=O)CCc1c(C)nn(-c2ccc(N3CCOCC3)nn2)c1C`, the inhibition is 20.1%.

In the case of `COc1ccccc1N=c1oc2c(OC)cccc2cc1C(=O)NCc1ccco1`, the inhibition is -182%.

`COc1ccc2cc(C#N)c(Cl)nc2c1`: the inhibition was -29.7%.

Turning to `COC(=O)Cc1ccc(NC(=S)NCc2ccccc2OC)cc1`, the inhibition was -14.6%.

As for `Cc1cc(C(=O)CN2C(=O)c3ccccc3S2(=O)=O)c(C)n1-c1ccccc1`, the inhibition is 94.4% (active).

With `COC(=O)N/N=C/c1cc(Cl)cc(Cl)c1OCc1ccccc1F`, the inhibition is -1.4%.

On to `CC(CCc1ccccc1)NC(=S)NC(=O)c1ccco1` (stereo not given), for which the inhibition is -37%.

Turning to `Cc1ccc(C(=O)N(Cc2cccnc2)Cc2cc3cc(C)ccc3n3nnnc23)cc1`, the inhibition was 52% (active).

With `Cc1ccc(-c2cn3nc(C)c(C)nc3n2)cc1`, the inhibition is 46.8%.

Turning to `COc1cc(/C=C(\C#N)C(=O)NC2CCCCC2C)ccc1OS(=O)(=O)c1ccc(C)cc1` (stereo not given), the inhibition is 75.9% (active).

In the case of `COc1ccc2sc3ccccc3c(=O)c2c1OC`, the inhibition was 97.4% (active).

For `COc1ccc(C(=O)CSc2cc(C)nc(SCC(=O)c3ccc(C)cc3)n2)cc1`, the inhibition is 63.1% (active).

Regarding `CCCN1C(=S)c2ccccc2C1c1ccccc1` (stereo not given), the inhibition is 35.5%.

Turning to `N#C/C(=C\c1ccc(OCC(N)=O)cc1)c1ccccc1`, the inhibition was -59.4%.

For `Cc1cc(C(=O)NC2CCCN(Cc3ccccc3F)C2)no1` (stereo not given), the inhibition is -19.1%.

For `Cc1ccsc1C(=O)OCc1csc(-c2ccccc2)n1`, the inhibition is -65.5%.

`COc1ccccc1CNCc1cccc(Oc2ccccc2)c1`: the inhibition is -7.9%.

In the case of `Cc1ccc2cc(C#N)c(NCc3ccco3)nc2c1`, the inhibition is -2.1%.

Regarding `CCOC(=O)NNC(=O)CCn1c2c(c3ccccc31)CCCC2`, the inhibition is 55.3% (active).

Regarding `O=C(C/C=N/OCc1ccc(Cl)cc1Cl)c1ccc(Cl)cc1`, the inhibition was 19.3%.

On to `O=C(c1ccc2nc(Cc3cccc(Cl)c3)oc2c1)N1CCC[C@H]1CO`, for which the inhibition was -34%.

`COC(=O)c1ccc(NC(=O)c2ccccc2NS(C)(=O)=O)cc1`: the inhibition is -12%.

For `COc1ccc(/C=N/Nc2nnc(Cc3ccc(OC)c(OC)c3)c(=O)[nH]2)cc1OC`, the inhibition was 4.2%.

As to `CCOC(=O)/C(=N/Nc1ccc(OC)cc1)N1CCCc2ccccc21`, the inhibition is -9.8%.

Consider `Nc1c(N2CCCCC2)c2ccccc2oc1=O`, for which the inhibition was -15%.

Regarding `COc1ccc(CN2CCSc3sccc3C2=O)cc1`, the inhibition was -4.1%.

Turning to `O=C(Nc1ccc(NC(=O)c2ccccc2Cl)cc1)c1cccnc1`, the inhibition is -48.1%.

`NNC(=O)c1cc(Cl)ccc1Cl`: the inhibition is -38.8%.

Turning to `Cc1ccc(NC(=O)C2C3C=CC4(O3)C2C(=O)N(CCCN2CCOCC2)C4C(=O)NC2CCCCC2)cc1Cl` (stereo not given), the inhibition was -35.1%.

For `Cc1ccc(/C=C2/CCc3c([nH]c4ccccc34)C2=O)cc1`, the inhibition was -61.5%.

Take `CCOC(=O)c1sc2nc[nH]c(=O)c2c1C`: the inhibition is 4.3%.

For the compound `Cc1ccc2[nH]c3c(c2c1)CCCC3NC(=O)CCl` (stereo not given), the inhibition was 70% (active).

Turning to `COCC1CCN(Cc2cn[nH]c2-c2cc3ccccc3o2)C1` (stereo not given), the inhibition is -18.7%.

Take `CCCCCCNc1c([N+](=O)[O-])c(=O)sc2ccccc12`: the inhibition was 71% (active).

Consider `COc1ccc(/C(N)=N/OC(=O)CC2CCCCC2)cc1OC`, for which the inhibition is -10.9%.

In the case of `O=Cc1s/c(=N\S(=O)(=O)c2ccccc2)n(CCCCl)c1Cl`, the inhibition is 17.3%.

Take `CC(C)Cn1c(N)c(C(=O)COC(=O)C2CCCCC2)c(=O)n(C)c1=O`: the inhibition was 0.4%.

With `COc1cccc2c1C(=O)c1c(O)c3c(c(O)c1C2=O)C[C@@](O)(C(C)=O)C[C@@H]3O[C@H]1C[C@H](N)[C@H](O)[C@H](C)O1`, the inhibition was 108% (active).

With `COc1ccc(-c2cc(=O)oc3cc(OC(C)C(=O)O)ccc23)cc1` (stereo not given), the inhibition was 29.6%.

Consider `NNC(=O)CCN1CCN(Cc2ccccc2)CC1`, for which the inhibition is 45.4% (active).

For the compound `O=C(Cc1ccc(Cl)cc1Cl)Nc1cccc(S(=O)(=O)Nc2ccccc2F)c1`, the inhibition was -7.5%.

Take `CC1CCC(C(C)C)C(OCC(O)CN2CCCC(C)C2)C1` (stereo not given): the inhibition is -44.4%.

As for `O=C(N/N=C/c1cc(Br)cc([N+](=O)[O-])c1O)c1ccc(NC(=O)c2ccc(F)cc2)cc1`, the inhibition was 7%.

Regarding `COc1ccc(CN(CC(=O)NCc2ccco2)C(=O)CCC(=O)Nc2ccccn2)cc1`, the inhibition is -20.6%.

For `COc1ccc(/C=N/Nc2ccc(C(=O)O)cc2)cc1Br`, the inhibition is 50.9% (active).

Turning to `Cc1ccc(SCC(=O)NCCN2C(=O)CSC2=O)c(C)c1`, the inhibition is -23.2%.

For `CC1=NNC(=O)C1C(c1ccc(Cl)cc1)C(C#N)C#N` (stereo not given), the inhibition was -7.3%.

For `COc1cccc(OC)c1-c1nn(-c2ncc(C(F)(F)F)cc2Cl)c(=O)o1`, the inhibition is -7.3%.
